Experimental data as given in PubChem BioAssay AID1159580 (chemical genetic matrix, 2015).
Among all 5,500 compounds or so, about 2,000 (36%) were called active. Roughly 18% stayed inconclusive and do not appear here. Rule as the data show it: active = normalized growth mostly below about 0.91 (no sharp cut-off); inconclusive = no clear call, values can overlap the other calls; inactive = mostly above about 0.92. The list shows a part of the results.

Assay: chemical genetic growth profiling, strain panel (AID 1159580);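 also: tested at 20 µM; growth read once vehicle control cultures reached saturation at 30 °C; 1 = growth at the plate median or of vehicle wells; lower values mean less growth of the strain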
Settings: growth OD
[1] = S. cerevisiae deletion strains, locus YAL013W, strain DEP1, stronger effect = lower value
[2] = S. cerevisiae deletion strains, locus YBR229C, strain ROT2, stronger effect = lower value
[3] = S. cerevisiae deletion strains, locus YDL101C, strain DUN1, stronger effect = lower value
[4] = S. cerevisiae deletion strains, locus YDL134C, strain PPH21, stronger effect = lower value
[5] = S. cerevisiae deletion strains, locus YDR150W, strain NUM1, stronger effect = lower value
[6] = S. cerevisiae deletion strains, locus YEL061C, strain CIN8, stronger effect = lower value
[7] = S. cerevisiae deletion strains, locus YGR078C, strain PAC10, stronger effect = lower value
[8] = S. cerevisiae deletion strains, locus YHR030C, strain SLT2, stronger effect = lower value
[9] = S. cerevisiae deletion strains, locus YHR087W, strain rtc3, stronger effect = lower value
[10] = S. cerevisiae deletion strains, locus YJR043C, strain POL32, stronger effect = lower value
[11] = S. cerevisiae deletion strains, locus YJR075W, strain HOC1, stronger effect = lower value
[12] = S. cerevisiae deletion strains, locus YKL190W, strain CNB1, stronger effect = lower value
[13] = S. cerevisiae deletion strains, locus YLR039C, strain RIC1, stronger effect = lower value
[14] = S. cerevisiae deletion strains, locus YLR058C, strain SHM2 (second series), stronger effect = lower value
[15] = S. cerevisiae deletion strains, locus YLR085C, strain ARP6, stronger effect = lower value
[16] = S. cerevisiae deletion strains, locus YLR262C, strain YPT6, stronger effect = lower value
[17] = S. cerevisiae deletion strains, locus YML094W, strain GIM5, stronger effect = lower value
[18] = S. cerevisiae deletion strains, locus YMR219W, strain ESC1, stronger effect = lower value
[19] = S. cerevisiae deletion strains, locus YMR263W, strain SAP30, stronger effect = lower value
[20] = S. cerevisiae deletion strains, locus YNL153C, strain GIM3, stronger effect = lower value
[21] = S. cerevisiae deletion strains, locus YNL298W, strain CLA4 (second series), stronger effect = lower value
[22] = S. cerevisiae deletion strains, locus YNL322C, strain KRE1, stronger effect = lower value
[23] = S. cerevisiae deletion strains, locus YNR030W, strain Alg12, stronger effect = lower value
[24] = S. cerevisiae deletion strains, locus YOL006C, strain TOP1, stronger effect = lower value
[25] = S. cerevisiae deletion strains, locus YPL055C, strain LGE1, stronger effect = lower value
[26] = S. cerevisiae deletion strains, locus YPL241C, strain CIN2, stronger effect = lower value
[27] = S. cerevisiae deletion strains, locus YPR135W, strain CTF4, stronger effect = lower value

Measured: normalized growth

Cc1onc(-c2c(Cl)cccc2Cl)c1C(=O)N1CCN(c2ncccc2C(F)(F)F)CC1
inactive: [1] 1.01 | [2] 1 | [3] 1.03 | [4] 0.988 | [5] 0.997 | [6] 1.03 | [7] 1 | [8] 0.908 | [9] 1 | S. cerevisiae deletion strains, locus YJL187C, strain SWE1, stronger effect = lower value 0.992 | [10] 0.966 | [11] 0.999 | [12] 1 | [13] 0.99 | [14] 0.983 | [15] 0.921 | [16] 0.964 | [17] 1.11 | [18] 0.991 | [19] 0.977 | S. cerevisiae deletion strains, locus YNL128W, strain TEP1, stronger effect = lower value 1 | [20] 1 | [21] 0.997 | [22] 0.994 | [23] 0.966 | [24] 0.934 | [25] 1.06 | [26] 0.99 | [27] 1.08 | S. cerevisiae strains, strain wild type, stronger effect = lower value 0.972

CCOC(=O)c1c(SC)[nH]c2c(C(F)(F)F)cccc2c1=O
inactive: [1] 0.996 | [2] 0.991 | [3] 0.99 | [4] 0.959 | [5] 0.939 | [6] 1.02 | [7] 0.998 | S. cerevisiae deletion strains, locus YGR229C, strain SMI1, stronger effect = lower value 0.989 | [8] 0.975 | [9] 0.975 | [10] 0.982 | [11] 0.992 | [12] 1 | [13] 0.917 | [14] 1 | [15] 0.977 | [16] 0.997 | [17] 0.986 | [18] 1 | [19] 1.03 | [20] 0.986 | [21] 1.01 | [22] 1 | [23] 0.977 | [25] 0.936 | [26] 0.982 | [27] 0.927

CC(C)(C)C(=O)N1CCN(c2ncccc2C(F)(F)F)CC1
inactive: [1] 0.988 | [2] 0.983 | S. cerevisiae deletion strains, locus YCL061C, strain MRC1, stronger effect = lower value 0.998 | [3] 0.977 | [4] 0.967 | [5] 0.983 | [6] 0.96 | [7] 0.979 | [8] 0.853 | [9] 0.973 | [10] 0.997 | [11] 0.983 | [13] 0.914 | [14] 0.989 | [15] 0.941 | [16] 0.865 | [17] 0.939 | [18] 0.99 | [19] 1.02 | [20] 0.992 | [21] 0.966 | [22] 0.974 | [23] 0.963 | [24] 0.871 | [25] 0.959 | [26] 0.999 | [27] 0.787
